Screening results as filed in PubChem BioAssay.
This is a sample that favours compounds with a hit; in the whole collection about 21% have one here.
ELG1 DNA repair: inhibitors of ELG1-dependent DNA repair in HEK293T cells | 330,000 tested, 2.3% active | Potency, µM (doses to about 46.1 µM), hits mostly inhibitors | HEK293T ELG1-luciferase reporter, luminescence, 16 h; DNA damage induced by 5-fluorouridine; also: nearly all actives have a fitted effect of over 55% in size
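Cells (2,000 per well) received 5-fluorouridine plus test compound or DMSO and were incubated 16 hr at 37 °C, 5% CO2. Luciferase activity was read by luminescence 30 min after ONE-Glo addition; signal suppression marked inhibition of damage-induced ELG1 function.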
IL-1B inflam inh: blocks inflammasome-driven IL-1 beta release. THP-1 LPS/ATP IL-1B secretion, AlphaLISA, 16 h; active compounds read low. activity change, % at 57.5 µM. 360,000 tested, 4.7% active; in the data active = activity change below about -50%; inconclusive = mostly about -30% to -49%
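Secreted IL-1B measured by AlphaLISA bead assay after 16 h compound exposure of THP-1 cells; compounds (final up to 57.5 uM) added 1 h before LPS (250 ng/mL) and ATP (1.25 mM) stimulation; lower signal means less secretion.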
DT40 TDP1 no CPT: qHTS for Inhibitors of human tyrosyl-DNA phosphodiesterase 1 (TDP1): qHTS in cells in absence of CPT; DT40 Tdp1-/- hTDP1 cells, no CPT, ATP luminescence, 48 h; AID 686978, 2013; Potency, µM (titrated, usually from 46.2 µM), actives largely listed as inhibitors; 420,000 tested, 15% active; also: nearly all actives have a fitted effect of over 55% in size
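Chicken DT40 Tdp1-/- cells complemented with human TDP1, screened without camptothecin (DMSO vehicle only), 400 cells/well. Compounds pin-transferred, cells incubated at 37 °C for at least 48 hr. Growth read as ATP-dependent luminescence (CellTiter-Glo, 30 min at RT).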
RORg inh: ROR gamma (mouse) transcription inhibition | P51450 | Drosophila S2 Gal4-RORgamma UAS-luciferase reporter, 20 h | Potency, µM (series often up to 53.6 µM), actives largely listed as inhibitors | 310,000 tested, 5.4% active; also: nearly all actives have a fitted effect of over 60% in size
Target sequence (P51450 whole entry, looked up, the tested form may be a part): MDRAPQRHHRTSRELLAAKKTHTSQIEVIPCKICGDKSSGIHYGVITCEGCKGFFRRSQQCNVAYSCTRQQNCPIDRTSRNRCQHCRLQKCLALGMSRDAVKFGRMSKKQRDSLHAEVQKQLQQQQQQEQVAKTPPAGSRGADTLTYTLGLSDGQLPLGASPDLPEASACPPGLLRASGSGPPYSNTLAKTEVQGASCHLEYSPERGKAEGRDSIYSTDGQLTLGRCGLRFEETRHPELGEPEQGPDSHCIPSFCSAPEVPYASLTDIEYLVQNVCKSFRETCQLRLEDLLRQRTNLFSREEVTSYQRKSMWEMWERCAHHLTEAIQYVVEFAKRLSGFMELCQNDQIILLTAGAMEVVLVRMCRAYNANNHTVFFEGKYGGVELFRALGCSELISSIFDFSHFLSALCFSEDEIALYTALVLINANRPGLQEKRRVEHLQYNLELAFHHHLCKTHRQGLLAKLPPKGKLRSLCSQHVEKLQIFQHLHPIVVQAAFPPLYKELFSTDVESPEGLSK
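Using a luciferase readout, inhibitors were identified by reduced reporter activity in Drosophila cells coexpressing a copper-inducible Gal4–ROR gamma fusion and UAS-driven Photinus luciferase, incubated 20 hr after 700 uM copper sulfate.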
VP16 counter: inhibits Gal4-VP16 luciferase reporter, ROR gamma counter-screen. Drosophila S2 Gal4-VP16 UAS-luciferase, luminescence, 20 h. Potency, µM (highest dose often 53.6 µM), most hits filed as inhibitors. 310,000 tested, 3.5% active. AID 2546;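 also: Gal4-VP16 expression switched on by copper sulfate through the metallothionein promoter; nearly all actives have a fitted effect of over 50% in size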
TDP1 cell CPT: growth inhibition of DT40 Tdp1-/-;hTDP1 cells with camptothecin (screen for TDP1 inhibitors); Potency, µM (doses to about 46.2 µM), usual class: inhibitors; chicken DT40 Tdp1-/-;hTDP1 cells + 20 nM CPT, ATP luminescence, 48 h; AID 686979; 420,000 tested, 12% active; also: nearly all actives have a fitted effect of over 55% in size
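Chicken DT40 Tdp1-/- cells complemented with human TDP1, 400 cells/well, exposed to compounds plus 20 nM camptothecin for at least 48 h at 37 C; viability read as ATP content by CellTiter-Glo luminescence.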
Each line names hits and unclear results; the compound was inactive in the other large screens. Unless noted, calls follow the shape of the dose curve; as a rule, active = well fitted curve in the direction sought with a large enough effect; inconclusive = small, poorly fitted or top-dose-only effect, or another doubt; inactive = no such curve, though single readings can be large; an effect the other way counts as inactive or inconclusive.

CCOc1ccccc1OCC(=O)Nc1ccc(S(=O)(=O)N(C)C)cc1	none
CCc1ccc(-c2nc(CSCC(=O)N3CCN(c4ccccn4)CC3)c(C)o2)cc1	ELG1 DNA repair inconclusive, IL-1B inflam inh inconclusive, DT40 TDP1 no CPT 18µM, RORg inh inconclusive, VP16 counter 13µM, TDP1 cell CPT 23µM
O=C(C[n+]1ccnc2ccccc21)c1ccc(Cl)cc1	DT40 TDP1 no CPT inconclusive (no result: ELG1 DNA repair, IL-1B inflam inh, RORg inh, VP16 counter)
NC(COCc1ccccc1)c1csc(Nc2nccc(C(F)(F)F)n2)n1 (configuration not stated)	DT40 TDP1 no CPT inconclusive, TDP1 cell CPT inconclusive (no result: ELG1 DNA repair, RORg inh, VP16 counter)
CCCCN1C[C@H](Cc2ccccc2)[C@@H](CC(=O)Nc2ccccc2)C1=O	DT40 TDP1 no CPT inconclusive, TDP1 cell CPT 16µM
COc1ccc(CNc2ccc3cc(S(=O)(=O)N4CCCCC4)ccc3n2)cc1	DT40 TDP1 no CPT 18µM, TDP1 cell CPT inconclusive (no result: ELG1 DNA repair, IL-1B inflam inh, RORg inh, VP16 counter)
COC(=O)c1ccc(C(=O)OC)c(NC(=O)c2ccc(-c3ccccc3)s2)c1	none (no result: ELG1 DNA repair, IL-1B inflam inh, RORg inh, VP16 counter)
N#Cc1c(-c2ccco2)cc(-c2ccc(F)cc2)nc1N	DT40 TDP1 no CPT 18.4µM, VP16 counter inconclusive, TDP1 cell CPT inconclusive
CCC(=O)Nc1ccc2c(c1)OC[C@@H](C)N(Cc1cccc(F)c1)C[C@@H](C)[C@@H](OC)CN(C)C2=O	DT40 TDP1 no CPT 23µM, TDP1 cell CPT inconclusive (no result: ELG1 DNA repair, RORg inh, VP16 counter)
COc1cc(OC)cc(C(=O)N2CCCC(n3cc(C(=O)NCC(C)C)nn3)C2)c1 (configuration not stated)	none (no result: ELG1 DNA repair, IL-1B inflam inh, RORg inh, VP16 counter)
Nc1nc(CN2CCC(Cc3ccccc3)CC2)nc(Nc2ccccc2)n1	IL-1B inflam inh inconclusive, DT40 TDP1 no CPT 23µM, RORg inh 10µM, TDP1 cell CPT 18µM
COc1ccc(CN(C)C(=O)c2ccc3c(=O)n4c(nc3c2)CCC4)c(OC)c1	DT40 TDP1 no CPT inconclusive, TDP1 cell CPT inconclusive (no result: RORg inh, VP16 counter)
Cc1ccc(N2CCN(CC(O)COc3cccc4ccccc34)CC2)cc1 (configuration not stated)	DT40 TDP1 no CPT inconclusive, TDP1 cell CPT inconclusive
Cc1ccc(C(CC(=O)O)C2CCOC(C)(C)C2)cc1 (configuration not stated)	none
CCc1ccc(S(=O)(=O)c2nnn3c2nc(N(C)Cc2ccccc2)c2cc(Cl)ccc23)cc1	none (no result: ELG1 DNA repair, IL-1B inflam inh, RORg inh, VP16 counter)
COc1ccc(C2(c3ccc(OC)cc3)NC(=O)N(CC(=O)Nc3ccc(OC(F)F)cc3)C2=O)cc1	ELG1 DNA repair inconclusive, DT40 TDP1 no CPT 18µM, TDP1 cell CPT inconclusive
CC(C)(C)N=C1NN=C(c2ccc(Cl)cc2)CS1	ELG1 DNA repair inconclusive, DT40 TDP1 no CPT 18µM, RORg inh 7.1µM, VP16 counter inconclusive, TDP1 cell CPT inconclusive
CCCCNc1nc2c(S(=O)(=O)c3ccc(C)cc3)nnn2c2ccsc12	none (no result: ELG1 DNA repair, IL-1B inflam inh, RORg inh, VP16 counter)
CCN1Cc2cccc(C(=O)Nc3ccc(F)cc3)c2C1=O	none (no result: ELG1 DNA repair, IL-1B inflam inh, RORg inh, VP16 counter)
NC(=O)c1ccccc1NC(=O)CC12CC3CC(CC(C3)C1)C2	DT40 TDP1 no CPT inconclusive, TDP1 cell CPT 21µM
Cc1ccc(-n2[nH]c(C)c(/C=N/Nc3ccc([N+](=O)[O-])cc3[N+](=O)[O-])c2=O)cc1	DT40 TDP1 no CPT 14.6µM, TDP1 cell CPT 20.6µM
C[C@H]1CN([C@@H](C)CO)C(=O)CCCn2nncc2CO[C@H]1CN(C)C(=O)C1CC1	DT40 TDP1 no CPT inconclusive (no result: ELG1 DNA repair, RORg inh, VP16 counter)
Cc1cccc(C(=O)Nc2ccc(S(=O)(=O)N(Cc3ccccc3)c3ccccc3)cc2)c1	DT40 TDP1 no CPT 10µM, TDP1 cell CPT inconclusive (no result: ELG1 DNA repair, IL-1B inflam inh, RORg inh, VP16 counter)
COc1cccc(NC(=O)C2CC(=O)n3cnnc3S2)c1 (configuration not stated)	DT40 TDP1 no CPT 5.2µM, RORg inh inconclusive, VP16 counter inconclusive, TDP1 cell CPT 2.9µM
O=C(N/N=C\c1cc(Br)ccc1O)c1ccc(S(=O)(=O)N2CCCCC2)cc1	ELG1 DNA repair inconclusive, DT40 TDP1 no CPT 2.9µM, RORg inh 3.5µM, VP16 counter 4µM, TDP1 cell CPT 4.1µM
